Values joined by “and” are separate entries in the source; they are usually repeats but may differ in a detail not shown here. Identical values can stand only once. Records with an inconclusive call do not appear. Some structures have more than one record in an assay (separate samples or runs), and their calls can disagree. Active and inactive are the calls of the source. Unless noted, the call rests on the fitted dose curve; in most records, active means well fitted curve in the direction sought with a large enough effect in the repeat runs; inconclusive means weak or mixed curves; inactive means no such curve, though single readings can be large; an effect the other way counts as inactive or inconclusive.

Assay [1] addresses Retinoic acid receptor RXR-alpha (Homo sapiens) (UniProt P19793). The assay can be described thus: qHTS assay to identify small molecule agonists of the RXR signaling pathway (AID 1159527; calls by dose curve; further: on the % scale 0 is the no-effect control and ±100 the full control effect; nearly all actives have a fitted effect of over 35% in size). Put shortly:
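Reporter activation is measured as beta-lactamase activity via FRET substrate cleavage (emission 460/530 nm) in HEK 293T cells expressing an RXR-alpha-driven bla construct, following 16 hr compound exposure at 37 C.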
(In general: Quantitative high-throughput screening tests each substance at several concentrations.)

Assay [2] is described as follows: qHTS assay to identify small molecule agonists of the RXR signaling pathway - cell viability counter screen (AID 1159529). Further: nearly all actives have a fitted effect of over 50% in size. Further: potency means the concentration at half of the fitted maximal effect. In short, it runs like this:
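Tox21 10K compounds were tested for cytotoxicity against GeneBLAzer RXR-alpha HEK 293T cells grown in 2% charcoal-stripped FBS. Exposure lasted 16 hr at 37 C, 5% CO2; viability read by CellTiter-Glo luminescence.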

Assay [3] is described as follows: qHTS assay to identify small molecule antagonists of the retinoid acid receptor (RAR) signaling pathway - cell viability counter screen (AID 1159551). Further: on the % scale 0 is the no-effect control and ±100 the full control effect; nearly all actives have a fitted effect of over 35% in size. Put shortly: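 Measured by luminescent ATP detection, viability reflects C3RL4 cells treated 6 h at 37 C with test chemicals in the presence of 1 uM (final) retinol.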
Assay [4] is described as follows: qHTS assay to identify small molecule antagonists of the retinoic acid receptor (RAR) signaling pathway (AID 1159552; further: nearly all actives have a fitted effect of over 50% in size; further: potency means the concentration at half of the fitted maximal effect). Put shortly: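 Overnight-plated C3RL4 reporter cells get compound, then retinol to 1 uM final; plates sit 6 hr at 37 C, 5% CO2. A luciferase reagent is added and light output recorded after 30 min at room temperature.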
A short description of assay [5]: qHTS assay to identify small molecule agonists of the retinoic acid receptor (RAR) signaling pathway (AID 1159553). Further: potency means the concentration at half of the fitted maximal effect. On activation: on the % scale 0 is the no-effect control and ±100 the full control effect. The settings on record: C3RL4 RARE luciferase reporter, agonist, 6 h. Put shortly:
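6 hr compound exposure (DMSO vehicle) of overnight-plated C3RL4 RARE-luc cells at 37 C; luminescence quantified after 30 min RT with luciferase reagent.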

Assay [6] is described as follows: qHTS assay to identify small molecule antagonists of the estrogen related receptor (ERR) signaling pathway - cell viability counter screen (AID 1224818). Further: on the % scale 0 is the no-effect control and ±100 the full control effect. Put shortly: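 Compounds dissolved in DMSO were applied to ERR cells seeded at 2,000 per well 6 h earlier. Cell viability followed 17.5 h later via 30-min CellTiter-Fluor fluorescence.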
Assay [7] in a line: qHTS assay to identify small molecule antagonists of the estrogen related receptor signaling pathway with the pleiotropic PPARgamma coactivator (PGC) cell viability counter screen (AID 1224822; further: on the % scale 0 is the no-effect control and ±100 the full control effect). In short, it runs like this:
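Counter screen for cell viability: PGC/ERR cells, 6 h pre-incubation after plating, 17.5 h compound exposure at 37 C, fluorescence from CellTiter-Fluor after 30 min.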

The nature of assay [8]: qHTS assay to identify small molecule antagonists of the estrogen related receptor (ERR) signaling pathway (AID 1224819;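 further: luminescence from an ERR-driven luciferase reporter measured with One-Glo reagent; on the % scale 0 is the no-effect control and ±100 the full control effect; nearly all actives have a fitted effect of over 50% in size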). Put shortly: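 Compounds dissolved in DMSO were pin-transferred onto ERR cells that had been plated 6 h earlier, and cells were then incubated 18 h at 37 C; signal was luciferase luminescence via One-Glo.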
Assay [9] in a line: qHTS assay to identify small molecule agonists of the estrogen related receptor (ERR) signaling pathway (AID 1224820). Further: potency means the concentration at half of the fitted maximal effect. In short, it runs like this:
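Luminescence readout (One-Glo, 30 min RT) from NTP-supplied ERR cell line exposed to compounds for 18 h at 37 C. Cells seeded 2,000 per well and pre-incubated 6 h before pin-tool compound transfer.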

For assay [10], the system named is estrogen-related receptor alpha (ERRalpha) with PGC-1alpha coactivator, human. The assay is described as follows: qHTS assay to identify small molecule antagonists of the estrogen related receptor signaling pathway with the pleiotropic PPARgamma coactivator (PGC) (AID 1224821; calls by dose curve;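 further: on the % scale 0 is the no-effect control and ±100 the full control effect; lower luminescence signal means antagonism of PGC/ERR signalling; nearly all actives have a fitted effect of over 50% in size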). Put shortly:
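PGC/ERR reporter cells; 6 h pre-incubation 37 C/5% CO2; pin-tool compound in DMSO, 18 h 37 C; One-Glo added, 30 min RT; luminescence read. qHTS antagonist mode.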

Where [11] appears, read: activation: at 73.3 µM (top of the series) unless noted.

Sequence of Retinoic acid receptor RXR-alpha (Homo sapiens) (P19793 whole entry, looked up): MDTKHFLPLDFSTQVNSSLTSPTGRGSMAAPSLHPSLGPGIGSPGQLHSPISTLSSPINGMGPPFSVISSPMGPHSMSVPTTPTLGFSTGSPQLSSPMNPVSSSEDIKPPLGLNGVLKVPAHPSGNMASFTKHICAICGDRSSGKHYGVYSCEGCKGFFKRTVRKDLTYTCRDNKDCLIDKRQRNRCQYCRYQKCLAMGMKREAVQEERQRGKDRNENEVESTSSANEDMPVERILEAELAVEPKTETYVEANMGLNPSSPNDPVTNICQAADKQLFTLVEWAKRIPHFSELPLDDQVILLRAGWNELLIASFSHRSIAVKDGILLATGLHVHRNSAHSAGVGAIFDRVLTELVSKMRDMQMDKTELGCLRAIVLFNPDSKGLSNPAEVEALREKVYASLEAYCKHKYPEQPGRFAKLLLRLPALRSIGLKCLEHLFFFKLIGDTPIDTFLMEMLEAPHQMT

Take `ClC1C(Cl)C(Cl)C(Cl)C(Cl)C1Cl` (stereo unspecified): the Potency entry in assay [1], in assay [3], in [4] and in assay [5] (setting [11]) was “inactive” in each case. Besides, in [2], the Potency result is “inactive and 43.6 µM (active)”.
On to `NCc1cccnc1`, for which the Potency result in assay [1], in [2], in assay [3], in [4] and in [5] (setting [11]) was “inactive” in each case.
In the case of `Nn1cnnc1`, the Potency result in assay [1], in assay [3], in assay [4] and in assay [5] (setting [11]) was “inactive” each time.
`CC(C)N(C(=O)SCC(Cl)=C(Cl)Cl)C(C)C`: the Potency entry in assay [1], in [3], in assay [4] and in [5] (setting [11]) was “inactive” each time.
For `c1ccc(NNc2ccccc2)cc1`, the Potency entry in assay [1], in [3] and in assay [4] was “inactive” in each case.
Turning to `S=C1NCCN1`, the Potency result in assay [1], in [2], in assay [3], in assay [4] and in assay [5] (setting [11]) was “inactive” each time.
With `CC(O)CCO` (stereo unspecified), the Potency result in [1], in [2], in [3], in assay [4] and in assay [5] (setting [11]) was “inactive” in each case.
Consider `CCCCCCCCOC(=O)c1ccccc1C(=O)OCCCCCCCC`, for which the Potency result in [1], in assay [3], in assay [4] and in assay [5] (setting [11]) was “inactive” each time.
`COP(=O)(OC)OC`: the Potency result in [1] and in assay [3] was “inactive” each time.
Regarding `CCOC(=O)C(C)OC(=O)c1cc(Oc2ccc(C(F)(F)F)cc2Cl)ccc1[N+](=O)[O-]` (stereo unspecified), the Potency result in assay [1], in [2], in assay [3], in assay [4] and in [5] (setting [11]) was “inactive” in each case.
Turning to `Oc1cc(Cl)c(Cl)cc1Cl`, the Potency result in assay [1] and in [3] was “inactive” each time.
For `CCCCNC(=O)n1c(NC(=O)OC)nc2ccccc21`, the Potency entry in [1], in [2], in assay [3] and in [4] was “inactive” each time. For the same compound, the Potency in [5] (setting [11]) was 13.6 µM (active).
For `Clc1nc(Cl)nc(Cl)n1`, the Potency result in assay [1] and in assay [3] was “inactive” each time.
Take `c1ccc(P(c2ccccc2)c2ccccc2)cc1`: the Potency result in assay [1] and in assay [3] was “inactive” each time.
Consider `C[C@]12CCC(=O)C(O)=C1CC[C@@H]1[C@@H]2CC[C@]2(C)C(=O)CC[C@@H]12`, for which the Potency result in [1] and in assay [3] was “inactive” in each case.
Regarding `CCCCCCOC(=O)c1ccccc1C(=O)OCCCCCC`, the Potency entry in assay [1], in assay [3], in assay [4] and in assay [5] (setting [11]) was “inactive” in each case.
Consider `CCC(C)c1ccc(O)cc1` (stereo unspecified), for which the Potency entry in assay [1] and in assay [3] was “inactive” each time.
Consider `CN(C)c1ccc(C(=O)c2ccc(N(C)C)cc2)cc1`, for which the Potency result in [1], in assay [2], in assay [3] and in assay [4] was “inactive” each time. For the same compound, in assay [5] (setting [11]), the Potency is 1.21 µM (active) and 1.22 µM (active).
Take `CNC(=O)N(C)c1nnc(C(C)(C)C)s1`: the Potency entry in assay [1], in [3], in assay [4] and in [5] (setting [11]) was “inactive” each time.
Regarding `Cc1ccccc1[N+](=O)[O-]`, the Potency entry in assay [1], in assay [2], in [3] and in assay [4] was “inactive” in each case. The activation in assay [5] (setting [11]) is 0.464% [at 94.8 µM] (active); in assay [5] (at 73.3 µM (top of the series)), 1.75% (inactive).
Regarding `O=C(CCl)c1ccccc1`, the Potency result in assay [1], in assay [2], in [3], in [4] and in assay [5] (setting [11]) was “inactive” in each case.
With `COc1ccc(C(CN(C)C)C2(O)CCCCC2)cc1` (stereo unspecified), the Potency entry in assay [1], in [2], in assay [3] and in [7] was “inactive” each time. In addition, the result in [6] was inactive.
For the compound `Oc1cc(Cl)ccc1Cl`, the Potency entry in [1], in assay [3], in assay [4] and in assay [5] (setting [11]) was “inactive” throughout.
`Nc1cccnc1`: the Potency result in [1], in assay [3], in [4] and in [5] (setting [11]) was “inactive” in each case.
`O=P(O)(O)CCCl`: the Potency entry in assay [1], in [3], in assay [4] and in assay [5] (setting [11]) was “inactive” in each case.
With `CC(C)(C)c1ccccc1O`, the Potency result in [1] and in assay [3] was “inactive” throughout.
Regarding `CC(C)C(=O)OCC(C)(C)C(OC(=O)C(C)C)C(C)C` (stereo unspecified), the Potency entry in assay [1], in [3], in assay [4] and in [5] (setting [11]) was “inactive” each time.
Regarding `CC(C)NC(C)C`, the Potency entry in [1], in assay [2], in [3], in assay [4] and in assay [5] (setting [11]) was “inactive” in each case.
In the case of `N#CC(Br)Br`, the Potency entry in assay [1], in [3], in assay [4] and in assay [5] (setting [11]) was “inactive” in each case.
For the compound `Nc1ccc(Cl)cc1N`, the Potency entry in assay [1], in assay [2], in assay [3], in assay [4], in assay [8] and in [10] was “inactive” each time. Moreover, the Potency entry in assay [7] was “inactive”. Moreover, the Potency in [5] (setting [11]) was 1.6 µM (active) and 545 nM (active); in [9], 5.88 µM (active). In assay [6], the call was inactive.
`O=C1C=CC(=O)C=C1`: the Potency entry in assay [1], in assay [2], in [3] and in [7] was “inactive” each time. In [6], the outcome was inactive.
Take `CCCCC(CC)COC(=O)c1ccc(C(=O)OCC(CC)CCCC)c(C(=O)OCC(CC)CCCC)c1` (stereo unspecified): the Potency entry in assay [1], in [3], in assay [4] and in assay [5] (setting [11]) was “inactive” in each case.
Consider `Cc1cc(C)cc(C)c1`, for which the Potency result in [1], in assay [3], in assay [4] and in assay [5] (setting [11]) was “inactive” each time.
As to `C=CCc1ccc2c(c1)OCO2`, the Potency result in assay [1], in assay [3], in [4] and in [5] (setting [11]) was “inactive” throughout.
As for `C=CCN(CC=C)C(=O)C(Cl)Cl`, the Potency result in [1] and in assay [3] was “inactive” each time.
As to `CCC(C)c1cc([N+](=O)[O-])cc([N+](=O)[O-])c1O` (stereo unspecified), the Potency entry in assay [1], in assay [3], in assay [4] and in assay [5] (setting [11]) was “inactive” in each case.
As for `NC(=S)Nc1ccccc1`, the Potency result in [1], in [3], in assay [4] and in assay [5] (setting [11]) was “inactive” throughout. Further, the Potency in [2] was 25 µM (active) and inactive.
As for `C#CCOS(=O)OC1CCCCC1Oc1ccc(C(C)(C)C)cc1` (stereo unspecified), in assay [4], the Potency is 13.7 µM (active) and 15.4 µM (active). Further, in [5] (setting [11]), the Potency entry is “inactive”.
With `CCC(CC)Nc1c([N+](=O)[O-])cc(C)c(C)c1[N+](=O)[O-]`, the Potency entry in [3] was “inactive”.
As to `Cc1cc(Cl)ccc1OCCCC(=O)O`, the Potency result in assay [2], in assay [3], in [4] and in assay [5] (setting [11]) was “inactive” in each case.
As for `O=[N+]([O-])c1ccc(O)c([N+](=O)[O-])c1`, the Potency entry in [3], in assay [4] and in assay [5] (setting [11]) was “inactive” in each case.

Source of the values: PubChem BioAssay (Tox21).
